Common to all, as to assay: DAPPL (digital affinity profiling via proximity ligation, sequencing); 10 mM Tris-HCl pH 7.5, 50 mM NaCl, 1 mM DTT, 4% glycerol, room temperature, 30 min; GST-TFs on glutathione beads, 16-mer random dsDNA library, 0.1% formaldehyde crosslink after washing; high values mean tight binding
What all share (conditions): protein: recombinant; tags: N-terminal GST; dsDNA, one strand shown

For one assay, the target named is T1, FLI1 (Homo sapiens, UniProt Q01543 1-452).
T1 sequence: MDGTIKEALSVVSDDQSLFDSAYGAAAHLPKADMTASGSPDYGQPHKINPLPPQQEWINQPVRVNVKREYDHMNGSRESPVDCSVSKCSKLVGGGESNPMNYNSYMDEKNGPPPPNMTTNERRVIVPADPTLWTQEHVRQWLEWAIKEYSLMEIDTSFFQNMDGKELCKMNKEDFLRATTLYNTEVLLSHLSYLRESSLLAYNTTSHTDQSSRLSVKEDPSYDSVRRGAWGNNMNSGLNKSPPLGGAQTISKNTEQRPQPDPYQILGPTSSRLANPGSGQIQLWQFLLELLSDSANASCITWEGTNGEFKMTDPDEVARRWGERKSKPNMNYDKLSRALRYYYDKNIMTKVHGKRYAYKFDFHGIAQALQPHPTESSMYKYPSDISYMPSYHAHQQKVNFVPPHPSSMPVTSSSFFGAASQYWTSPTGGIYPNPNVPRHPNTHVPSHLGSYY
The method, boiled down:
(§1)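 GST fusions of human transcription factors were expressed in yeast and captured with glutathione beads. Once given DNA barcodes and pooled alongside a tag-only sample, they were incubated for 30 min at room temperature with 200 nmole of a random double-stranded 16-mer DNA library in Tris/NaCl/DTT/glycerol buffer, then washed, crosslinked (0.1% formaldehyde), proximity-ligated, PCR-amplified and sequenced on an Illumina NextSeq500. The binding signal of each hexamer is its read frequency for a factor divided by its frequency for the tag-only sample.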

A further assay has as its target T2, ELK1 (Homo sapiens, UniProt P19419 1-428).
T2 sequence: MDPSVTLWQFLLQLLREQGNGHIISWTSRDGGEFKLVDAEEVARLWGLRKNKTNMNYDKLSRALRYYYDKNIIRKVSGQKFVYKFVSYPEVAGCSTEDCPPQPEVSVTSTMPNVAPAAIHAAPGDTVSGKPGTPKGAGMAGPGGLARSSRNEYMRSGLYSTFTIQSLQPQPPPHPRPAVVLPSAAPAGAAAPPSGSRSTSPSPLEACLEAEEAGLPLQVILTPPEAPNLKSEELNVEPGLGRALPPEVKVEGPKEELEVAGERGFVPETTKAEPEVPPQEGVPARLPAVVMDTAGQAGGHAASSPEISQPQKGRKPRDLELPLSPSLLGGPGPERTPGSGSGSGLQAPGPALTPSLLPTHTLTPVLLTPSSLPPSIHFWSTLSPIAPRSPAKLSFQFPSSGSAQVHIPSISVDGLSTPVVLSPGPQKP
In a few lines: as §1

For another assay, the target named is T3, GABPA (Homo sapiens, UniProt Q06546 1-454).
T3 sequence: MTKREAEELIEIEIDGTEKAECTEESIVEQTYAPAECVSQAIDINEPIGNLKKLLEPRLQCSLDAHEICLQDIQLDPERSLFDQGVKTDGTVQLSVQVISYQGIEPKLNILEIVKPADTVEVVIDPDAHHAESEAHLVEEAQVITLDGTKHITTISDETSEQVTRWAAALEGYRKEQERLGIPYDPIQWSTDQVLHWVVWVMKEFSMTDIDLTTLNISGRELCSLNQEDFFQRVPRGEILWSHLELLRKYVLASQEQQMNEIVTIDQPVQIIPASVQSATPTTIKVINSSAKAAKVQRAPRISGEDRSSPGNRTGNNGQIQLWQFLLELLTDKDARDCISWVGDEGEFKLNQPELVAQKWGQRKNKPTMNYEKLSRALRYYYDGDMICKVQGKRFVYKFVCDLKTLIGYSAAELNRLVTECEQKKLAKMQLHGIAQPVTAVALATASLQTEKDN
In a few lines: as §1

A further assay addresses T4, ERG (Homo sapiens, UniProt P11308 1-479).
T4 sequence: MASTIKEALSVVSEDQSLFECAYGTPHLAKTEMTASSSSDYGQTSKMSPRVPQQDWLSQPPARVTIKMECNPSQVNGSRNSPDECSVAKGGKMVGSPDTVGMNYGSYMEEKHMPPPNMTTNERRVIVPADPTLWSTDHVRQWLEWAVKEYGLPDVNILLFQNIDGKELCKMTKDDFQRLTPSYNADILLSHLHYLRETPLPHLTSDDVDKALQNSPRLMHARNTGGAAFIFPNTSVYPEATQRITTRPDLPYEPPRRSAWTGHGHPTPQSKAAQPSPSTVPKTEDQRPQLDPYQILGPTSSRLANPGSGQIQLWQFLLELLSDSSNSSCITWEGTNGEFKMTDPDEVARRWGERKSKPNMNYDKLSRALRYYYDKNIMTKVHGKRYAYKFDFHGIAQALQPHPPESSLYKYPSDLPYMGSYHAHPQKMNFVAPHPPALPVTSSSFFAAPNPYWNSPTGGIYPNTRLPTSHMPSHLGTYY
The method, boiled down:
as §1

In another assay the target is ELF1 (Homo sapiens, UniProt P32519 1-619). The method, boiled down:
as §1

Another assay has as its target T5, EHF (Homo sapiens, UniProt Q9NZC4 1-300).
T5 sequence: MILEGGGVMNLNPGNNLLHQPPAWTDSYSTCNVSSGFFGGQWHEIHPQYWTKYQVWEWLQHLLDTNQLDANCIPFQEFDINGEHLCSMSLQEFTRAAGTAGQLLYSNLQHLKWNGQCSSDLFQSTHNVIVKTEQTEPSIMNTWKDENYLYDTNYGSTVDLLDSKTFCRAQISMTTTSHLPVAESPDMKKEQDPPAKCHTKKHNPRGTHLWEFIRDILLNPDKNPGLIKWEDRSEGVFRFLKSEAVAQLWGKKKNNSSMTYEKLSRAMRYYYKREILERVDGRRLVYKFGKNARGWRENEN
The method, boiled down: as §1

In another assay the target is SPI1 (Homo sapiens, UniProt P17947 1-270). The method, boiled down:
as §1

A further assay has as its target SPIB (Homo sapiens, UniProt Q01892 1-262). In a few lines:
as §1

The target in another assay is T6, FEV (Homo sapiens, UniProt Q99581 1-238).
T6 sequence: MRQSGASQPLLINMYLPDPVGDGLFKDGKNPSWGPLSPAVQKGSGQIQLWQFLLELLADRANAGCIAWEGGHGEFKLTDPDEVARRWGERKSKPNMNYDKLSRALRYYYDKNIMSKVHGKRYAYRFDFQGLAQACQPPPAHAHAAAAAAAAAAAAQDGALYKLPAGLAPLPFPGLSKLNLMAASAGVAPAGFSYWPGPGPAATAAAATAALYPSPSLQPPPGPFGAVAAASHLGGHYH
In a few lines: as §1

In another assay the target is ETV5 (Homo sapiens, UniProt P41161 1-510). In a few lines: as §1
In another assay the target is T7, SPIC (Homo sapiens, UniProt Q8N5J4 1-248).
T7 sequence: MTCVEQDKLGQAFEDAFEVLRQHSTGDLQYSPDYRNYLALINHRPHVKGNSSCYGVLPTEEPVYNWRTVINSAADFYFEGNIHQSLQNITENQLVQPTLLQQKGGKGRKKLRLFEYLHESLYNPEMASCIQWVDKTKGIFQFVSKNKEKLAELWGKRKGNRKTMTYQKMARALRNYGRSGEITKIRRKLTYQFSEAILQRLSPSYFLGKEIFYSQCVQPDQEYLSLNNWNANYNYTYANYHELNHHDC
The method, boiled down: as §1

The next assay deals with ELF4 (Homo sapiens, UniProt Q99607 1-663). The method, boiled down: as §1
A further assay addresses T8, ELK4 (Homo sapiens, UniProt P28324-2 1-405).
T8 sequence: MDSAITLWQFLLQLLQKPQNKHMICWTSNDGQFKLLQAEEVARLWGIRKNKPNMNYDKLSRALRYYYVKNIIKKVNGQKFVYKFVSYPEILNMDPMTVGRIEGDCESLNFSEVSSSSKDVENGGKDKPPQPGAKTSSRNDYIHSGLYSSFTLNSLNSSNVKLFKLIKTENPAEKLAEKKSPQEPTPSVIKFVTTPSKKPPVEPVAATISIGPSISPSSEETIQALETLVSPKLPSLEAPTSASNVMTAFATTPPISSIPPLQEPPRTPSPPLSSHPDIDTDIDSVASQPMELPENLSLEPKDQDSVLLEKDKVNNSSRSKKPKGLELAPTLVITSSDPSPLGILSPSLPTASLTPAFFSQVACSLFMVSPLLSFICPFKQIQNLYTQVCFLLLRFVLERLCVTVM
In a few lines: as §1

The target in a further assay is T9, ETV2 (Homo sapiens, UniProt O00321 1-342).
T9 sequence: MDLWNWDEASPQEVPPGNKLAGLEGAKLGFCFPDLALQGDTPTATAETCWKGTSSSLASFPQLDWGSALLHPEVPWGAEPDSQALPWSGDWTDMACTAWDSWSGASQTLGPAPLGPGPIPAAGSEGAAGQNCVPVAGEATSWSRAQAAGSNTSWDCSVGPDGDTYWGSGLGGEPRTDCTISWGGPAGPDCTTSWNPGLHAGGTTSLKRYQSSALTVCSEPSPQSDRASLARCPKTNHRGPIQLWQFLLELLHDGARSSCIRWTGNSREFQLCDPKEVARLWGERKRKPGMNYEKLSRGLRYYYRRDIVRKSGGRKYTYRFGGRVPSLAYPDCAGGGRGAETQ
The method, boiled down:
as §1

A further assay addresses T10, ELF3 (Homo sapiens, UniProt P78545 1-371).
T10 sequence: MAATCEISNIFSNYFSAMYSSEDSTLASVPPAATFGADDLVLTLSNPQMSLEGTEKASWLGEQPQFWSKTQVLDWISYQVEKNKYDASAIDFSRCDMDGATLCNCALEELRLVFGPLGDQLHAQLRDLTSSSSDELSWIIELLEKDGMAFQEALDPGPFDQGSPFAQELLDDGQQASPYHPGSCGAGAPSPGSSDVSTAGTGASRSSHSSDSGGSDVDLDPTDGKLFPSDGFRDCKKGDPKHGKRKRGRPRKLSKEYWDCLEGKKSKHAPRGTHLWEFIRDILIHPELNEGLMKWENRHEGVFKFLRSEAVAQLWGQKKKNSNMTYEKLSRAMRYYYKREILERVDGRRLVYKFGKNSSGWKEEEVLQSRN
In a few lines: as §1

Another assay addresses ETV1 (Homo sapiens, UniProt P50549 1-477). The method, boiled down: as §1
A further assay deals with T11, ELK3 (Homo sapiens, UniProt P41970 1-407).
T11 sequence: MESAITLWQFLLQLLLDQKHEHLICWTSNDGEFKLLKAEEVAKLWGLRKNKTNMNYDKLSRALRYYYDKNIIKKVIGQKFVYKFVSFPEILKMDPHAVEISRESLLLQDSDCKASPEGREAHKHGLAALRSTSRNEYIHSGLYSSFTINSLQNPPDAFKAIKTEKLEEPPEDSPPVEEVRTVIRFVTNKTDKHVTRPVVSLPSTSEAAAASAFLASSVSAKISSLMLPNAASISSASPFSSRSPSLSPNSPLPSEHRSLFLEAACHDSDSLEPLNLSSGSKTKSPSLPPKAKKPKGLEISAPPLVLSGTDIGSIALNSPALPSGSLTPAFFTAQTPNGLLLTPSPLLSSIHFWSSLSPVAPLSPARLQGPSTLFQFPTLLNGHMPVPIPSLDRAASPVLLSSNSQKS
In a few lines: as §1

Sequence of ELF1 (P32519 whole entry): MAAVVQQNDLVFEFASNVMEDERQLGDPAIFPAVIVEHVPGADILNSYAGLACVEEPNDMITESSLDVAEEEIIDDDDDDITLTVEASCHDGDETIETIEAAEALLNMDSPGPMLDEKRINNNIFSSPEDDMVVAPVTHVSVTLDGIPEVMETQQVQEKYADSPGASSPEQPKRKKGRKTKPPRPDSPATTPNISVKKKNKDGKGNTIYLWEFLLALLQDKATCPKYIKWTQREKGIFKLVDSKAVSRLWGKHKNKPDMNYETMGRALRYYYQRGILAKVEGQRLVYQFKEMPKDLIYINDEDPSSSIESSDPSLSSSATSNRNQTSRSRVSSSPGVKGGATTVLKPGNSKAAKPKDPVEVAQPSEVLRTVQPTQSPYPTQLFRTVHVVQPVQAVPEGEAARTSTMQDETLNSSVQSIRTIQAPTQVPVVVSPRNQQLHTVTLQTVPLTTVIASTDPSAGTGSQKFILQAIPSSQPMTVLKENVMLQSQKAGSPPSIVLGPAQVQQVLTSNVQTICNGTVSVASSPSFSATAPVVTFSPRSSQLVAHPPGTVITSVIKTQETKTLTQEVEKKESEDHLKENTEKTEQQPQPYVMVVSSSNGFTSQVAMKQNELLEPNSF
Sequence of ELF4 (Q99607 whole entry): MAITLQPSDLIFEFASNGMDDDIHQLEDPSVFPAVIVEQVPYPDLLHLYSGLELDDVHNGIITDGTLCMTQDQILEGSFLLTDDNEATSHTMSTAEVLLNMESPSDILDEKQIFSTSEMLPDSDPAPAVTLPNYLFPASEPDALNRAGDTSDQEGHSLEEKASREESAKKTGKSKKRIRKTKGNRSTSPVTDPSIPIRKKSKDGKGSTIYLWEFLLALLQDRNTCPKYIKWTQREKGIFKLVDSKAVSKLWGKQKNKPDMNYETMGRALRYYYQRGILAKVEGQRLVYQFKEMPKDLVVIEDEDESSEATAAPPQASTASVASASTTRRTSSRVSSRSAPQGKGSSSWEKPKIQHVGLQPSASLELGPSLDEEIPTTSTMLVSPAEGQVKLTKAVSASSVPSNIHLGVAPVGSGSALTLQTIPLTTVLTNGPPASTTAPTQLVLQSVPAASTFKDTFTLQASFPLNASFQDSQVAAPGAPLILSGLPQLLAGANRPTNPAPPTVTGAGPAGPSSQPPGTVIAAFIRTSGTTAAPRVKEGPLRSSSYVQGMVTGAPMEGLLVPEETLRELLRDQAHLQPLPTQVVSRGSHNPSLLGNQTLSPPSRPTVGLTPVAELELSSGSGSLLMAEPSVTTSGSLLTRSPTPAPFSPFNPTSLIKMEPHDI
Sequence of ETV1 (P50549 whole entry): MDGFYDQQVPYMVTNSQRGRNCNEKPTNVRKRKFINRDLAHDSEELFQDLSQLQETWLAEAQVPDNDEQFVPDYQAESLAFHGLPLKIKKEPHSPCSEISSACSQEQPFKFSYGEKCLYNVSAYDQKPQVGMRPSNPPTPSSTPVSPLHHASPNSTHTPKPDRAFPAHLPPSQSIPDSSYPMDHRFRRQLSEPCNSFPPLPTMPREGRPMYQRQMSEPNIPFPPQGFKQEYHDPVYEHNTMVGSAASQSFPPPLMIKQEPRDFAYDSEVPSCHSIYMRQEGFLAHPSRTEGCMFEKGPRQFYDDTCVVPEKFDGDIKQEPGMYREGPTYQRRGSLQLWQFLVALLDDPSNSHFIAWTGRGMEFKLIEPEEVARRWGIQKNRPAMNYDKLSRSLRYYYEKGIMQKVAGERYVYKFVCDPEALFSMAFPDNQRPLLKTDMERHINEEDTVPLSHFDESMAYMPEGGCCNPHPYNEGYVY
Sequence of ETV5 (P41161 whole entry): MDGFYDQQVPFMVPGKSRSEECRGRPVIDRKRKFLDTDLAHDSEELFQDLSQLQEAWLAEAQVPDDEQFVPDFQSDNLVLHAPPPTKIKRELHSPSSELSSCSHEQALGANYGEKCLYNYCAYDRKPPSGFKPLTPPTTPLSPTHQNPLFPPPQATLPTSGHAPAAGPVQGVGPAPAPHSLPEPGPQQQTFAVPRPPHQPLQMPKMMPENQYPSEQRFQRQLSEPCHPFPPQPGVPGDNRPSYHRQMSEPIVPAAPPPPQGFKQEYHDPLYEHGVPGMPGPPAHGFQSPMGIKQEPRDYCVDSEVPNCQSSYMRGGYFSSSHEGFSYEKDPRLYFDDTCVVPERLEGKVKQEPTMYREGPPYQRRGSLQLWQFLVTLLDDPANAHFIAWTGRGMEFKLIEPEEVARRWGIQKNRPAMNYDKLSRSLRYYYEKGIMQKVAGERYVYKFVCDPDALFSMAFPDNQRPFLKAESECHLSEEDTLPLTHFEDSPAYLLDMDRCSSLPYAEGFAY
Sequence of SPIB (Q01892 whole entry): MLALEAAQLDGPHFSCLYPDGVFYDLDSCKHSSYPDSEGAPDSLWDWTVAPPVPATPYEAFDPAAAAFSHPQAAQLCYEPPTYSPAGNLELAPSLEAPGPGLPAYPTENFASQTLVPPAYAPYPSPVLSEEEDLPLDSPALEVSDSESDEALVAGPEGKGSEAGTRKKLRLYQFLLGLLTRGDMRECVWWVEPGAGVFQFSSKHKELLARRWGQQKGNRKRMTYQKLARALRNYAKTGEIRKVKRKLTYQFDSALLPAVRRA

On to TGTGCA, for which the binding signal is 1 fold enrichment (6-mer frequency, TF over GST control) with FLI1; 1.09 fold enrichment (6-mer frequency, TF over GST control) with ELK1; 1.08 fold enrichment (6-mer frequency, TF over GST control) in the assay with GABPA; 1.16 fold enrichment (6-mer frequency, TF over GST control) in the assay with ERG; 1.08 fold enrichment (6-mer frequency, TF over GST control) with ELF1; 1.14 fold enrichment (6-mer frequency, TF over GST control) with EHF. Further, the binding signal with SPI1 is 1.08 fold enrichment (6-mer frequency, TF over GST control); in the assay with SPIB, 1.18 fold enrichment (6-mer frequency, TF over GST control); in the assay with FEV it was 1.1 fold enrichment (6-mer frequency, TF over GST control); with ETV5, 1.15 fold enrichment (6-mer frequency, TF over GST control); in the assay with SPIC, 1.38 fold enrichment (6-mer frequency, TF over GST control); with ELF4 it was 1.11 fold enrichment (6-mer frequency, TF over GST control). Besides, the binding signal with ELK4 is 1.09 fold enrichment (6-mer frequency, TF over GST control); in the assay with ETV2 it was 1.01 fold enrichment (6-mer frequency, TF over GST control); with ELF3 it was 1.09 fold enrichment (6-mer frequency, TF over GST control); with ETV1, 1.05 fold enrichment (6-mer frequency, TF over GST control).

In the case of GTAACA, the binding signal in the assay with FLI1 is 1.24 fold enrichment (6-mer frequency, TF over GST control); with ELK1, 1.1 fold enrichment (6-mer frequency, TF over GST control); with GABPA it was 1.05 fold enrichment (6-mer frequency, TF over GST control); in the assay with ERG it was 1.06 fold enrichment (6-mer frequency, TF over GST control); with ELF1, 1.13 fold enrichment (6-mer frequency, TF over GST control); with EHF, 1.21 fold enrichment (6-mer frequency, TF over GST control). The binding signal was 1.12 fold enrichment (6-mer frequency, TF over GST control) with SPI1; 1.03 fold enrichment (6-mer frequency, TF over GST control) with SPIB; 1.19 fold enrichment (6-mer frequency, TF over GST control) with ELK3; 1.14 fold enrichment (6-mer frequency, TF over GST control) with FEV; 1.08 fold enrichment (6-mer frequency, TF over GST control) with ETV5; 1.12 fold enrichment (6-mer frequency, TF over GST control) with SPIC. The binding signal was 1.14 fold enrichment (6-mer frequency, TF over GST control) with ELF4; 1.12 fold enrichment (6-mer frequency, TF over GST control) with ELK4; 1.03 fold enrichment (6-mer frequency, TF over GST control) with ETV2; 1.27 fold enrichment (6-mer frequency, TF over GST control) with ELF3; 1.14 fold enrichment (6-mer frequency, TF over GST control) in the assay with ETV1.

(Values after publication PMC7862700, “An all-to-all approach to the identification of sequence-specific readers for epigenetic DNA modifications on cytosine”.)
